# Measurements: the supplement of paper PMC6555819
# Experiments:
# Assay in all cases: PBM binding z-score (relative to random genomic background probes); higher = stronger binding; sequences stand for … in GC…GCGATTGACAGCGTAGAATGAAGG
# [1] = tested on: RARb homodimer (NR concentration 270 nM)
# Procedure, shortened: (§1)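 Binding buffer was PBS pH 7.4 with 2% milk, 0.02% Triton X-100, 1 mM DTT, 0.2 mg/mL BSA and 0.4 mg/ml salmon testes DNA. In it, ligand-free nuclear receptor dimers were incubated 1 h on custom Agilent 4×180K protein-binding microarrays carrying double-stranded probes. Antibodies against each partner (one per run) detected binding, and z-scores were calculated against random background probes after regression normalization of scanned fluorescence.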
# [2] = tested on: RARg:RXRa (NR concentration 270 nM, RXRa partner concentration 90 nM)
# Procedure, shortened: as §1
# [3] = tested on: RARg homodimer (NR concentration 270 nM)
# Procedure, shortened: as §1
# [4] = tested on: RXRa DBDmut IVT, anti-RXR (DBD mutation: RXRa K156A/R161A, NR concentration 90 nM)
# Procedure, shortened: as §1
# [5] = tested on: RXRa homodimer (NR concentration 180 nM)
# Procedure, shortened: as §1
# [6] = tested on: THRa:RXRa (NR concentration 90 nM, RXRa partner concentration 90 nM)
# Procedure, shortened: as §1
# [7] = tested on: THRa homodimer (NR concentration 90 nM)
# Procedure, shortened: as §1
# [8] = tested on: VDR homodimer (NR concentration 270 nM)
# Procedure, shortened: as §1
Sequence,PBM binding z-score [1],PBM binding z-score [2],PBM binding z-score [3],PBM binding z-score [4],PBM binding z-score [5],PBM binding z-score [6],PBM binding z-score [7],PBM binding z-score [8]
CCTTACGGGTCACGAGGCTATAGCACGACGAGCG,3.24,5.45,5,0.992,6.22,3.16,0.466,0.849
GCTGCTAGGTCAACTGATGATCAGCTAAAGCTCG,3.3,4.46,5.15,1.46,2.75,2.85,0.808,-0.0271
TCATATAGGTAAACAGGTGAAAGCCCGTAAGTTA,0.749,0.546,0.364,1.2,1.64,0.571,0.487,-0.138
CCTACTGGGCCACGAAAGGTCATTGATTCAGTGA,4.53,4.73,4.37,0.61,5.18,3.67,0.798,2.59
AAAGACAGGTGATGAAGGTAACTCAGGCTATCAT,0.516,0.231,0.563,-0.304,0.572,1.23,0.466,0.111
CCTCGGAGGACAGAAGGCCAGAGCTGTCCGCTTT,0.275,-0.112,0.0875,-0.346,-0.765,0.0492,-0.927,-0.212
TCATATAGGTAAACATGTGAAAGTCCGTAAGTTA,0.34,0.489,0.354,1.66,1.06,0.435,0.267,0.405
TCGAGTAGGTTAGTCGGGGGATTCAGCCAACATA,0.341,0.199,0.0266,0.48,0.178,1.25,0.267,0.183
CAAACTAGGTCAAGAGGTCTAAGTCCGCTTCCCG,3.42,4.23,4.4,1.73,2.76,2.82,1.1,1.23
CAAACTGGGTCACGAAAGGTCAAAGTCGAATGAC,5.73,7.84,8.05,2.44,8.52,5.02,1.75,3.72
GCTCGGAGGGCAAGGTCAGAGCTTTGTCCGTAGA,3.27,3.7,3.86,0.857,2.93,2.76,0.825,0.967
CACACTAGGTCACGAAAGGTCAAAGTCGAATGAC,5.91,7.95,8.87,2.87,8.16,5.26,3.18,3.49
CCGACTGGGGCAAAGGTTACCAAACTCAGTACGA,2.24,3.53,1.67,-0.134,3.74,1.98,-0.144,0.318
TCAGATAGGTAATACAGGTGAAAGTCGGCATCTA,0.54,0.562,0.364,1.27,1.03,0.795,0.181,0.187
ACTAGCAGGCCAAGTATGGGTCACTCAAACAAAG,2.24,2.53,1.63,-0.279,1.11,0.976,-0.26,0.0355
GCATAGAGGTAATACAAGGTGAAAGTCCGATTGT,1.08,0.816,0.537,0.392,0.977,4.44,0.985,0.216
TCTAGCAGGCCAGAGGATCACTCAAGAGGTACGG,-0.66,-0.277,-0.18,-0.0121,0.0922,-0.78,-0.974,-0.819
CCTTACGGGTCACTCCAGGTTATAGCGTCGGAGT,2.85,4.55,4.23,1.41,4.06,5.06,0.469,1.5
ATCGGAAGGTCGTGAGGTGAGTATACAGAAAGGC,2.27,3.03,2.55,0.762,3.05,2.83,1.76,1.04

Sequence,PBM binding z-score [1],PBM binding z-score [2],PBM binding z-score [3],PBM binding z-score [4],PBM binding z-score [5],PBM binding z-score [6],PBM binding z-score [7],PBM binding z-score [8]
GCTGCTAGGTCAGGTTGGTCAGCTATCGGGTACG,2.73,2.44,3.56,0.759,0.93,1.84,0.785,0.204
CACCCTAGGTCAGGGCCAGTATAGGAGGAACGTT,2.67,3.33,3.69,-0.329,1.99,2.23,0.911,-0.219
CGTCCAAGGTCAGCAGGCCAGTGAAAGCGACGTG,4.1,5.07,5.77,2.47,3.86,3.74,1.89,1.25
TCTGCTAGGTCAACGCTGGTCAGCTAATCTGCTA,3.46,4.21,5.26,0.991,2.33,3.52,0.43,-0.576
CCATACGGGTCACTCCAGGTTATAGCATCGGAGT,2.96,4.24,3.85,0.942,4.03,5.15,0.591,1.76
AGAACGAGGGCACGCTGAGTTGATAGCTGAGTAG,1.13,2.07,2.06,2.15,1.37,1.92,-0.0647,1.7
AGTCGAAGTTCACTAGGTAACGTAAGATTCAGCT,1.74,2.29,2.93,3.45,1.6,1.05,-0.0118,2.7
CCTTACGGGTCACTGACAGGTTGTAGCATTTGGA,3.13,5.06,4.23,2.01,4.67,2.65,0.174,0.754
TCTAGGTGGTCACGGAGGTCACACACGACGGGTA,4.44,5.09,5.12,0.895,4.95,3.62,2.2,3.08
TCTTGTAGAACAAGCAGGTTAAGAAAGCCTGAGT,0.0404,-0.0958,-0.255,0.567,0.349,0.0268,-0.349,-0.0601
AATACTGGGTCACTAGGCCAGAGTAGGTACGAAT,2.47,2.99,3.54,0.506,2.37,1.81,0.283,0.859
CGTCAAAGTTCAACTAAAGTAACGTAAAGCACGC,4.13,5.9,6.97,4.67,5.02,2.61,0.0523,3.56
ATATGTAGGTTAAGTGTCATTCAGGTTGGTTCGC,2.02,1.53,1.47,1.1,1.9,1.58,1.08,1.53
ACTAGTTAGTCAGCTGAGGTCACACACAATTCGG,4.4,3.65,3.31,1.91,4.01,4.76,5.46,3.81
TCTAGTTTGTCACGGAGGTCACACACGACGGGTA,4.23,4.3,4.16,1.65,4.54,3.6,2.96,3.15
CCGACTGTGGCAAAGGTTACCATACTCAGTACGA,2,2.04,1.17,0.804,2.6,1.4,0.0506,0.185
CCTAGCAGGCAAGGGTCACTCAAGCATTTCGCTT,3.46,4.12,3.63,0.602,4.6,2.36,-0.309,0.817
CGAACTACGTCATTGACAGGACAGTGAATAGTAA,0.0564,0.288,0.139,0.0473,0.152,0.0548,-0.0847,-0.012
GCTGCTAGTTCAGGTTGGTCAGCTAACGGGTACG,0.833,0.083,0.586,1.19,-0.153,-0.00713,-0.222,0.636

Sequence,PBM binding z-score [1],PBM binding z-score [2],PBM binding z-score [3],PBM binding z-score [4],PBM binding z-score [5],PBM binding z-score [6],PBM binding z-score [7],PBM binding z-score [8]
GGACCAAGGTGAATAGGTCGTTGATGAGTAGGCG,1.93,2.62,1.51,-0.31,1.81,1.91,0.417,0.294
TCTTGTAGATCAACAGGAGGTTAAGACAGATCGA,0.499,0.964,0.323,0.507,0.916,0.703,-0.723,-0.102
CAAACTAGGTCACGGGAAGGTCAAAGTCCGCATG,5.63,8.25,7.46,2.31,6.72,4.73,3.09,3.1
ATCGAAAGGTCGAGGTGAATATAGAGAAAGGGAA,2.88,4.52,4.51,0.922,4.65,2.95,0.862,0.0536
AGATGTAGGTTAAGGGTCATTCAGGTTGGTTCGC,4.06,4.87,3.79,2.18,6.66,3.64,2.06,4.78
ACAGACAGGTGATTAAGGTAACTCAGGCTATCAT,0.49,0.29,0.554,0.282,0.366,2.77,1.93,0.0908
TCTAGTTGGTCAAAGCTCACACACTCGAAATGCG,0.587,0.584,0.77,1.37,0.769,0.0893,0.269,0.0543
GCTAGTTGGTCCGTAAAAGGTCACACACCGGTCG,5,5.04,4.7,0.491,5.6,3.5,1.82,1.94
GTACCAAGGTGAATAGGTCGTTGAAGAGTAGGCG,2.13,2.81,1.45,-0.183,1.9,1.91,0.593,0.198
TGAATGAGATTAAAGATCAGGGAACGTGGCGTCG,-0.824,-0.0861,0.247,-1.09,0.253,-0.316,-0.698,-0.27
CCGAGTAGGTTATGGGGCATCCAGGCAACGGTGA,0.911,0.651,0.586,-0.816,0.858,0.523,0.159,-0.188
ATATGTAGGTTACATCCGGGTCATTAAGGCTATG,3.03,3.68,2.19,1.31,3.15,3.75,2.8,2.89
ATACCAAGGTGATCGTTAGGTCGTTGATACTAAC,1.02,0.983,0.72,0.203,0.459,2.26,1.49,0.472
TCTAGTTGGTCACGGAGGTCAAACACGACGGGTA,4.53,5.24,5.02,1.28,5.47,3.78,2.02,3.62
TCATATATGTAATACAGGTGAAAGTCGGCATCTA,0.413,0.595,0.586,1.59,1.13,0.578,0.0633,0.192
TAACCTAGGTCATTGGGCCAGTATAGTACGCATC,3.46,4.58,4.75,2.44,3.95,3.19,1.52,2.14
TGAATGAGGTTATAAGAACAGGGAACGTTGCAAA,-0.0181,1.21,1,0.468,1.89,1.62,0.00377,0.365
ATCGAAAGGTCGAGGTTAGTATAGAGAAAGGGAA,2.8,4.49,4.52,1.18,4.37,2.51,0.341,0.514
